This note sets out measurements from PubChem BioAssay (EPA / NIEHS).

Results filed as inconclusive are left out. Calls of active or inactive are those of the source. The calls were made as follows, unless noted: active = hit-call score of the fitted dose curve at least 0.9, where 1 is the maximum; inconclusive = response in the unintended direction; inactive = score below 0.9.

As usually defined, the AC50 is the concentration giving half of the maximal activity seen.

Assay [1] has as its target Glucocorticoid receptor (Homo sapiens) (UniProt P04150). Put plainly: ATG_GR_TRANS: Attagene TRANS-FACTORIAL HepG2 Assay for human Glucocorticoid Receptor (GR) (AID 2282978).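 Also: activators score as hits since higher reporter transcript over DMSO is fitted.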 The settings on record: HepG2 Attagene TRANS GR reporter, mRNA transcription. The method in brief: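 HepG2 cells transiently transfected with GAL4-UAS reporter units and exogenous GR-Gal4 chimera, dosed 24 h. Reporter mRNA by RT-PCR, FAM labeling, HpaI digest and capillary electrophoresis; gain-of-signal fit versus DMSO.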

The target of assay [2] is Bile acid receptor (Homo sapiens) (UniProt Q96RI1). Put plainly: ATG_FXR_TRANS: Attagene TRANS-FACTORIAL HepG2 Assay for Farnesoid X Receptor (FXR) (AID 2282979).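 Also: hits raise reporter mRNA above DMSO so AC50 marks FXR activation.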 The settings on record: HepG2 Attagene TRANS FXR-GAL4 reporter transcription. The method in brief:
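Read-out: fluorescent reporter transcripts quantified by capillary electrophoresis after RT-PCR of total RNA. Source cells were HepG2 transiently carrying chimeric NR-GAL4 plus GAL4-UAS reporter units, dosed 24 h. Activity fitted upward relative to DMSO baseline.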

A short description of assay [3]: ATG_M_06_TRANS: Attagene TRANS-FACTORIAL HepG2 Assay for M06 Transcription Factor (Internal Marker) (AID 2282983). The settings on record: HepG2 Attagene TRANS M06 internal marker reporter. The method in brief: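 After a 24 h chemical treatment of transfected HepG2, RNA underwent DNase I treatment, reverse transcription and reporter-specific PCR; labelled, HpaI-digested products were sized by capillary electrophoresis. Signal increase relative to DMSO defined activity.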

The target in assay [4] is Transcriptional activator Myb (Homo sapiens) (UniProt P10242). Put plainly: ATG_Myb_CIS: Attagene CIS-FACTORIAL HepG2 Assay for human Myeloblastosis (Myb) Proto-Oncogene Transcription Factor (AID 2282986; active = hit-call score of the fitted dose curve at least 0.9, where 1 is the maximum; inactive = score below 0.9). The settings on record: HepG2 Attagene CIS-FACTORIAL Myb reporter transcription; actives raise or lower the signal. The method, boiled down:
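Transiently transfected HepG2 cells carrying a multiplexed cis-promoter reporter set report endogenous Myb activity after 24 h compound exposure. Reporter mRNA is read by RT-PCR with capillary electrophoresis of fluorescent products, fitted bidirectionally against DMSO.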

The target in assay [5] is Nuclear respiratory factor 1 (Homo sapiens) (UniProt Q16656). Put plainly: ATG_NRF1_CIS: Attagene CIS-FACTORIAL HepG2 Assay for human Nuclear Respiratory Factor 1 (NRF1) Orphan Gene (AID 2282987; active = hit-call score of the fitted dose curve at least 0.9, where 1 is the maximum; inactive = score below 0.9). The settings on record: HepG2 NRF1 cis-element reporter, Attagene multiplex; actives raise or lower the signal. The method in brief:
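HepG2 cells transiently transfected with multiple cis-regulated reporter units, exposed 24 h. Reporter mRNAs measured by RT-PCR, fluorescent labelling, HpaI digestion and capillary electrophoresis; bidirectional fitting against DMSO.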

Assay [6] deals with Estrogen-related receptor gamma (Homo sapiens) (UniProt P62508). Put plainly: ATG_ERRg_TRANS: Attagene TRANS-FACTORIAL HepG2 Assay for human Estrogen-Related Receptor gamma (ERRg) (AID 2282977).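 Also: hits increase reporter signal over DMSO so potencies reflect activators.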 The settings on record: HepG2 Attagene TRANS reporter, ERRg transactivation. The method in brief:
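Transient HepG2 transfectants, 24 h compound exposure, GAL4-UAS reporter mRNA by RT-PCR/6-FAM labelling/capillary electrophoresis; positive direction vs DMSO.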

Assay [7] addresses Oxysterols receptor LXR-alpha (Homo sapiens) (UniProt Q13133). Put plainly: ATG_LXRa_TRANS: Attagene TRANS-FACTORIAL HepG2 Assay for human Liver X Receptor alpha (LXRa) (AID 2282980). The settings on record: HepG2 Attagene TRANS reporter, LXRa transactivation. The method in brief: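 Read-out: reporter transcript levels by RT-PCR plus capillary electrophoresis, fluorescence intensity. Transiently transfected HepG2, exogenous NR-GAL4 chimera, GAL4-UAS reporters; 24 h compound exposure. Activity = increase over DMSO negative control.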

The target in assay [8] is Oxysterols receptor LXR-beta (Homo sapiens) (UniProt P55055). Put plainly: ATG_LXRb_TRANS: Attagene TRANS-FACTORIAL HepG2 Assay for human Liver X Receptor beta (LXRb) (AID 2282981). The settings on record: HepG2 Attagene TRANS GAL4-LXRb reporter, mRNA. The method, boiled down: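 HepG2 cells transiently transfected with multiple reporter transcription units carrying chimeric NR-Gal4 proteins acting on GAL4-UAS reporters; compound exposure 24 h. Reporter mRNA quantified by RT-PCR, 6-FAM labelling, HpaI digestion and capillary electrophoresis; gain of signal versus DMSO.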

The target of assay [9] is Nuclear receptor subfamily 4 group A member 2 (Homo sapiens) (UniProt P43354). Put plainly: ATG_NURR1_TRANS: Attagene TRANS-FACTORIAL HepG2 Assay for human Nuclear Receptor Related Protein 1 (NURR1) (AID 2282985). The settings on record: HepG2 Attagene TRANS reporter, mRNA readout. The method in brief:
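HepG2 cells transiently transfected with GAL4-UAS reporter units and chimeric NR-Gal4 constructs; chemical exposure 24 h. Reporter mRNA quantified by RT-PCR, fluorescent labelling and capillary electrophoresis; gain of signal fitted relative to DMSO baseline.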

A short description of assay [10]: ATG_M_32_TRANS: Attagene TRANS-FACTORIAL HepG2 Assay for M32 Transcription Factor (Internal Marker) (AID 2282984).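 Also: transcript level of a background control reporter unit measured by RT-PCR and capillary electrophoresis.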 The settings on record: HepG2 Attagene TRANS M32 internal marker reporter. The method, boiled down: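 HepG2 cells transiently transfected with multiple GAL4-UAS reporter transcription units, dosed for 24 hours; reporter mRNA quantified by RT-PCR, 6-FAM primer extension, HpaI digestion and capillary electrophoresis. Gain-of-signal fitted versus DMSO baseline; internal background-control marker.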

Chain of Bile acid receptor (Homo sapiens) (Q96RI1 whole entry, looked up, the tested form may be a part): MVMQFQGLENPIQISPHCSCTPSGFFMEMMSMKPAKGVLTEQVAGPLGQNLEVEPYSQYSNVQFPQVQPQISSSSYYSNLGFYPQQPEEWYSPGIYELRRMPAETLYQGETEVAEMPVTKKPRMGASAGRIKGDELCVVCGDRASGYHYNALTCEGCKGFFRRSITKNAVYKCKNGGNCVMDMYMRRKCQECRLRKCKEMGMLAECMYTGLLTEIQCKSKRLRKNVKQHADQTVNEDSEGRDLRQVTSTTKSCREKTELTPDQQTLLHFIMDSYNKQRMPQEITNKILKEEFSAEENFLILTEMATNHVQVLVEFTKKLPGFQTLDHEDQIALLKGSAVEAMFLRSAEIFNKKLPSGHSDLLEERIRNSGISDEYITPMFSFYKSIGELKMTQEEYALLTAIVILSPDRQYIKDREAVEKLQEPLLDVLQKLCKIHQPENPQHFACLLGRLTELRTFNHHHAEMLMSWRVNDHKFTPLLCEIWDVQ
Chain of Glucocorticoid receptor (Homo sapiens) (P04150 whole entry, looked up, the tested form may be a part): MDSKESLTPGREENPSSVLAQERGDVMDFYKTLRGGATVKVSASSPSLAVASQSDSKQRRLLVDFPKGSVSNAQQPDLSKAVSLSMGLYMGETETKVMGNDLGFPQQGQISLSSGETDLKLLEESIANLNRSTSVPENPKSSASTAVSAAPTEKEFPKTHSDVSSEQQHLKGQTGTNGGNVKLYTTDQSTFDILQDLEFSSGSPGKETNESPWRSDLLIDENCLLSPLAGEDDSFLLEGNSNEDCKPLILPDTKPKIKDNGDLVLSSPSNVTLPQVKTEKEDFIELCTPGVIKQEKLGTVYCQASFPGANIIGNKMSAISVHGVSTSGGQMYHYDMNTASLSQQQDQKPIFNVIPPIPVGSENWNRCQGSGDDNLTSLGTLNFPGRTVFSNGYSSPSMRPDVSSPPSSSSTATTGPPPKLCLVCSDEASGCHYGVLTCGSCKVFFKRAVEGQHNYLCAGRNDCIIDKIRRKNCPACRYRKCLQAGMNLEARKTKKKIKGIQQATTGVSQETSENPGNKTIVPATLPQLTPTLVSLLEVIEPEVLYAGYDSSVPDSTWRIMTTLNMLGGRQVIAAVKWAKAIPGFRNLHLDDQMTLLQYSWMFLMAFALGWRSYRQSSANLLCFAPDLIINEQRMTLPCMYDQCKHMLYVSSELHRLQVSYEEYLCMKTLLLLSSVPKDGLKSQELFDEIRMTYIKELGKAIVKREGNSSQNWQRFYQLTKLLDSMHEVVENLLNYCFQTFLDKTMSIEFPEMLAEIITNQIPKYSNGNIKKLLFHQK
Chain of Transcriptional activator Myb (Homo sapiens) (P10242 whole entry, looked up): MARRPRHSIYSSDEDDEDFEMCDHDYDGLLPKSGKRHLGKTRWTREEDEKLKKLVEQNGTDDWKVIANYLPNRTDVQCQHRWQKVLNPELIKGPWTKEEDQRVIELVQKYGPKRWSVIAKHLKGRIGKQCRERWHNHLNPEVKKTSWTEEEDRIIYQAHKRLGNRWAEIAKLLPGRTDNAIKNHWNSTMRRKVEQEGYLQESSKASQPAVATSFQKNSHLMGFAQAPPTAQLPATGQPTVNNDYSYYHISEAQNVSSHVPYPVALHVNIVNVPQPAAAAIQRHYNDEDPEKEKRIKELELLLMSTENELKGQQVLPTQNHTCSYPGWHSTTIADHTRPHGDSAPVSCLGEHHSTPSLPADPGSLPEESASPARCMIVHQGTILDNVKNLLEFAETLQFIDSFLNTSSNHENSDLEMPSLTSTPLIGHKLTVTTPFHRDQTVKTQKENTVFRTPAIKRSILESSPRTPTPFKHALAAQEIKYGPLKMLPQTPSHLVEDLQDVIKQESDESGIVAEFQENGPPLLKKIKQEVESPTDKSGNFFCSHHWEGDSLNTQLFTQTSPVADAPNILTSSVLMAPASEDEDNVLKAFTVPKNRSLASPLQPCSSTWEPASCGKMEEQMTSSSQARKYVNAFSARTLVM
Chain of Nuclear receptor subfamily 4 group A member 2 (Homo sapiens) (P43354 whole entry, looked up, the tested form may be a part): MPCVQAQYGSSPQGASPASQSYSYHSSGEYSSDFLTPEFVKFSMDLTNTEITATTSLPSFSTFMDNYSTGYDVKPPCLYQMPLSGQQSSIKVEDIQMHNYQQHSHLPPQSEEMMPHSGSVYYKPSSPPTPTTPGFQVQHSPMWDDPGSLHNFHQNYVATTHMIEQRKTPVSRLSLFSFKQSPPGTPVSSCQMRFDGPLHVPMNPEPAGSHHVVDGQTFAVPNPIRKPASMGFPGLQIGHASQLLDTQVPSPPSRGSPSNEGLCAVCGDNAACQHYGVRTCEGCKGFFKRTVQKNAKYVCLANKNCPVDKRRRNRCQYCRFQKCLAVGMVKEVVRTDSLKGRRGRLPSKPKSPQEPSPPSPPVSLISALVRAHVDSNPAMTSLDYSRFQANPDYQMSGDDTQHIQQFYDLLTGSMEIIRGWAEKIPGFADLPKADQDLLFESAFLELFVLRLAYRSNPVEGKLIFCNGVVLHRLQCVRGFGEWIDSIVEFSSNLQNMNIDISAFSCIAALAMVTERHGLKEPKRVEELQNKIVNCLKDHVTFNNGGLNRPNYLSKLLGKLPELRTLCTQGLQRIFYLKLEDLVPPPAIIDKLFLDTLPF
Chain of Oxysterols receptor LXR-alpha (Homo sapiens) (Q13133 whole entry, looked up, the tested form may be a part): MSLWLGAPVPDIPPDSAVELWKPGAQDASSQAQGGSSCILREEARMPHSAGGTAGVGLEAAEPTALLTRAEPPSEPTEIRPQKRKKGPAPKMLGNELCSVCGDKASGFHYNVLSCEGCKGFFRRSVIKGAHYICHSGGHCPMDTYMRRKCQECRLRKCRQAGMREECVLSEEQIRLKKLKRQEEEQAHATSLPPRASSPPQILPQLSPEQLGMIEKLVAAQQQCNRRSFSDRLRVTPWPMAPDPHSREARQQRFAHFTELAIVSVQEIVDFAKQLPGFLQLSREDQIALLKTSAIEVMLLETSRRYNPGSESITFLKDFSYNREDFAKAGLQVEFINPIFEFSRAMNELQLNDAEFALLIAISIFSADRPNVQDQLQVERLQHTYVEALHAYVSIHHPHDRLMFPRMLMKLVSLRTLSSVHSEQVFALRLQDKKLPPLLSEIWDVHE
Chain of Oxysterols receptor LXR-beta (Homo sapiens) (P55055 whole entry, looked up, the tested form may be a part): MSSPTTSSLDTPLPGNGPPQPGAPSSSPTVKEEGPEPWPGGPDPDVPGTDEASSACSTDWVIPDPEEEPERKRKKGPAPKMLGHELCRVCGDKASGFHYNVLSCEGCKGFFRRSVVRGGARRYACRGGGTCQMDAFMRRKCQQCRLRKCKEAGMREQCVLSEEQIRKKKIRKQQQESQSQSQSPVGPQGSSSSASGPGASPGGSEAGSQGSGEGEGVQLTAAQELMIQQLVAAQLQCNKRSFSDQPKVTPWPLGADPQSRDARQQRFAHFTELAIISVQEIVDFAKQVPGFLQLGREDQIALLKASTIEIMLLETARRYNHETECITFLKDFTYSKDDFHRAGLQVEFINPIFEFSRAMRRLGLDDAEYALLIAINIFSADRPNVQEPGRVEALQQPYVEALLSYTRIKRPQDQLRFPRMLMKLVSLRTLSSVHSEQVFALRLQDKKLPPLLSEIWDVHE
Chain of Nuclear respiratory factor 1 (Homo sapiens) (Q16656 whole entry, looked up): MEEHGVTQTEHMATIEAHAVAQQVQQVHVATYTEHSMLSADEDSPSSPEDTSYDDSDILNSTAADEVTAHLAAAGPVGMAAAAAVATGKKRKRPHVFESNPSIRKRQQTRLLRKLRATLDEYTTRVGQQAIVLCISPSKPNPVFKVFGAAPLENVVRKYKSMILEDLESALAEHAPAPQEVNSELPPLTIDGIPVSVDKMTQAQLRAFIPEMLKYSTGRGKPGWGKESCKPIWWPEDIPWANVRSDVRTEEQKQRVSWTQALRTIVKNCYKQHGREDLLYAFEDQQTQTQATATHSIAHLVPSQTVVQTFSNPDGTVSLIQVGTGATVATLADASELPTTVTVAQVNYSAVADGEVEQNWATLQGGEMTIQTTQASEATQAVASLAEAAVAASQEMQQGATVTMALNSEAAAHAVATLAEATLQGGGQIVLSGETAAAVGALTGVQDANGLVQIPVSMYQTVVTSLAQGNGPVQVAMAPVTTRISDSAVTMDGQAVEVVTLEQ
Chain of Estrogen-related receptor gamma (Homo sapiens) (P62508 whole entry, looked up, the tested form may be a part): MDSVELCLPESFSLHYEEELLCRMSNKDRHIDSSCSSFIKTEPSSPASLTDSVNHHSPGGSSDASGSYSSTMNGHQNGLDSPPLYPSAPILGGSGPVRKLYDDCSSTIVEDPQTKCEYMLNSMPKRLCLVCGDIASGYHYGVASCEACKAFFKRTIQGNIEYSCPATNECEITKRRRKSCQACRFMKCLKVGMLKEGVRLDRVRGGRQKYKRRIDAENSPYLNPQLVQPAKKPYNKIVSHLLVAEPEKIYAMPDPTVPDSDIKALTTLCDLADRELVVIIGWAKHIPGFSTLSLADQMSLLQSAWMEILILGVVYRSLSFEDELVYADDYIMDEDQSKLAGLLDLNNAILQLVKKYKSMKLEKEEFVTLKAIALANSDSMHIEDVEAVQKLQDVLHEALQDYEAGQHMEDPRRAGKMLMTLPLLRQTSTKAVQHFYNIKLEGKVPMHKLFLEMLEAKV

Turning to `Cc1nc(-c2ccc3c(c2)CCN(CCC2CCC(NC(=O)/C=C/c4ccc(F)cc4)CC2)CC3)no1` (stereo not drawn), the outcome in [1], in assay [2], in assay [3], in assay [4] and in assay [5] was inactive.
In the case of `Cc1ccc2ncccc2c1`, the result in assay [6], in [1], in assay [3], in assay [4] and in [5] was inactive.
In the case of `CCCCCCCCCCC`, the result in [1], in assay [3], in assay [4] and in assay [5] was inactive.
As to `C=CCOC(=O)c1ccccc1C(=O)OCC=C`, the result in assay [2], in [8], in assay [3], in assay [9], in [4] and in [5] was inactive. Besides, in [7], the AC50 was 25.1 µM (active).
In the case of `C[Si]1(C)O[Si](C)(C)O[Si](C)(C)O[Si](C)(C)O1`, the compound was classed as inactive in [2], in [10], in assay [9], in [4] and in assay [5].
With `CC(C)c1ccc(C(=O)N=C(N)N)cc1S(C)(=O)=O`, the outcome in [1], in assay [8], in assay [3], in assay [10], in [4] and in assay [5] was inactive.
With `CCCCC(CC)COC(=O)CC(C(=O)OCC(CC)CCCC)S(=O)(=O)O` (stereo not drawn), the outcome in assay [1], in [7], in assay [3], in assay [9], in assay [4] and in assay [5] was inactive.
`COc1cc(C=O)ccc1O`: the outcome in assay [2], in assay [4] and in [5] was inactive.
`CCc1c(C(=O)NN2CCCCC2)nn(-c2ccc(Cl)cc2Cl)c1-c1ccc(Br)cc1`: the outcome in assay [2], in assay [10], in assay [9] and in assay [4] was inactive. Moreover, the AC50 in assay [5] was 7.79 µM (active).
In the case of `CCOC(=O)C(C)(C)Oc1ccc(Cl)cc1`, the result in [2], in assay [7], in [10], in assay [9], in assay [4] and in assay [5] was inactive.
As for `COC(=O)c1ccc(O)cc1`, the compound was called inactive in [7], in assay [8], in [3], in assay [10], in assay [9] and in [4]. The compound was classed as inactive in assay [5].
Regarding `COCCOCCOC`, the outcome in [2], in [7], in assay [8], in assay [4] and in [5] was inactive.
As to `COc1ccc(C)cc1N`, the compound was classed as inactive in assay [1], in [7], in [8], in [3], in [9] and in [4]. The compound was called inactive in assay [5].
On to `CC(=O)Oc1ccccc1C(=O)O`, for which the compound was called inactive in [1], in assay [3], in assay [4] and in assay [5]. For the same compound, the figures for the AC50 in [7], in [8] and in assay [9] were 71.6 µM (active), 100 µM (active) and 100 µM (active), respectively.
`CC(CO)OC(C)CO` (stereo not drawn) (tested in a mixture with another compound): the outcome in assay [2], in [3], in assay [10], in assay [4] and in assay [5] was inactive.
`Nc1ccccc1N`: the call in assay [1], in assay [7], in assay [8], in [3], in [10] and in [4] was inactive. For the same compound, the compound was classed as inactive in assay [5].
On to `O=c1[nH]cc(F)c(=O)[nH]1`, for which the compound was classed as inactive in [1], in assay [10], in assay [9], in [4] and in [5].
For the compound `CCCCCCCCCCCCCO`, the compound was classed as inactive in assay [1], in [8], in assay [3], in assay [10] and in assay [5]. For the same compound, the half-maximal activity concentration (AC50) in assay [4] was 34.3 µM (active).
On to `Cc1ccc(C)c(C)c1`, for which the call in assay [1], in assay [9], in assay [4] and in [5] was inactive.
Turning to `CC(C)(C)c1cc(O)c(C(C)(C)C)cc1O`, the compound was called inactive in assay [1], in [7], in assay [8], in assay [3], in [10] and in [9]. Moreover, in assay [4], the outcome was inactive. Also, the AC50 in assay [5] is 162 µM (active).
`CC1(C)CC(N=C=O)CC(C)(CN=C=O)C1` (stereo not drawn): the compound was called inactive in assay [2], in assay [8], in [3], in [10], in [9] and in [4]. Further, the outcome in assay [5] was inactive.
Turning to `O=C(N[C@@H](Cc1ccccc1)[C@@H](O)C(=O)N1C[C@@H](O)[C@@H](O)C1)c1cc2cc(Cl)ccc2[nH]1`, the compound was classed as inactive in assay [1], in [3], in [10], in [4] and in assay [5].
For `Cc1oc(-c2ccccc2)nc1CCOc1cccc2c1ccn2CCC(=O)O`, the compound was classed as inactive in [1], in assay [8], in [10], in [9], in [4] and in assay [5].
For the compound `Cc1ccccc1Cl`, the result in [2], in assay [7], in [8], in assay [3], in [4] and in assay [5] was inactive.
For the compound `Cc1ccc(N(C)C)cc1`, the call in assay [1], in [3], in assay [10], in assay [4] and in assay [5] was inactive.
With `Cc1cccc(Nc2cc(Cl)nc(SCC(=O)O)n2)c1C`, the compound was classed as inactive in assay [1], in assay [3], in assay [4] and in assay [5].
As for `CC(=O)OC/C=C(\C)CCC=C(C)C`, the result in assay [1], in assay [10], in assay [4] and in [5] was inactive.
For the compound `Nc1ccc(S(=O)(=O)c2ccc(N)cc2)cc1`, the compound was classed as inactive in assay [2], in assay [7], in assay [8], in assay [3], in assay [10] and in [9]. Besides, the result in assay [4] and in assay [5] was inactive.
Consider `CCCCc1ccc2c(n1)[C@@H](c1ccc(OC)cc1C[C@H](C)C(=O)O)[C@H](C(=O)O)[C@H]2c1ccc2c(c1)OCO2`, for which the result in assay [2], in [7], in [8], in assay [10], in assay [4] and in [5] was inactive.
Consider `FC(F)(F)C(F)(F)C(F)(F)C(F)(F)C(F)(F)C(F)(F)CCI`, for which the compound was called inactive in [7], in assay [8], in [3], in [10], in [4] and in assay [5].
Regarding `Cc1cc(=O)[nH]c(=S)[nH]1`, the compound was classed as inactive in assay [2], in [3], in assay [9], in assay [4] and in [5].
In the case of `CCCCCCOCCO`, the call in [1], in assay [7], in [8], in assay [3], in [10] and in [9] was inactive. Further, the compound was classed as inactive in assay [4] and in assay [5].
